Screening data (PubChem BioAssay)
Only some compounds are listed: those with a hit (about 2.7% of all), similar ones and a draw of the others.
GLP1R ag = qHTS of GLP-1 Receptor Agonists. AID 624172, 2012. HEK293 GLP-1R CRE-luciferase, luminescence, 4-6 h; cells express a hypersensitive GLP-1R form. hit rate 0.007% among 380,000. Potency, µM (highest dose often 45.6 µM), hits mostly activators
Target sequence (P43220 whole entry, looked up): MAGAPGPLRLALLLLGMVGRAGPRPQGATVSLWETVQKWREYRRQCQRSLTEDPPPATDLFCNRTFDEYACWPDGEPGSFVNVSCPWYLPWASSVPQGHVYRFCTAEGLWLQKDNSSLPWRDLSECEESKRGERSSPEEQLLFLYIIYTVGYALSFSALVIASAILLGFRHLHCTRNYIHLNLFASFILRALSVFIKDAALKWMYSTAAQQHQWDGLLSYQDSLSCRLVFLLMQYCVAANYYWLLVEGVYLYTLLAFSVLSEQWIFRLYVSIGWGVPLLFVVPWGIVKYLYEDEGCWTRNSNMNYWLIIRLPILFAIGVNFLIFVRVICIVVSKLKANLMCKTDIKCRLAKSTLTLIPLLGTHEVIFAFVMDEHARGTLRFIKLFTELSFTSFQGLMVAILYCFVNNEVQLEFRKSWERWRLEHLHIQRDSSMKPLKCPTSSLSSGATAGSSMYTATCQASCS
GLP-1R inv ag = qHTS of GLP-1 Receptor Inverse Agonists (Inhibition Mode) | hit rate 1.6% among 410,000 | Glucagon-like peptide 1 receptor (Homo sapiens), P43220 | Potency, µM (highest dose often 38.3 µM), most hits filed as inhibitors | HEK293 GLP-1R CRE-luciferase, luminescence, 24 h; GLP-1R form is constitutively active; also: nearly all actives have a fitted effect of over 55% in size
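qHTS in 1536-well format: reporter HEK293 cells expressing constitutive GLP-1R activity in DMEM + 10% Nu serum, 24 hr with compounds at 37 deg C, luminescence read after 12 min with detection reagent.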
BRCA1 expr up = qHTS Assay to Identify Small Molecule Activators of BRCA1 Expression; MCF7-BRCA1-FFLuc reporter, luminescence, 48 h; response scale: scaled: vehicle 0%, 10 µM genistein 100%; Potency, µM (titrated, usually from 46.1 µM), hits mostly activators; hit rate 1.1% among 380,000; also: nearly all actives have a fitted effect of over 80% in size
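Luminescence from a BRCA1-driven firefly luciferase in MCF7 cells was the read-out, taken 15 min after substrate addition following 48 h compound exposure at 37 °C. Data were normalized to a 10 microM genistein control and DMSO vehicle.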
GLP1R cytotox = qHTS of GLP-1 Receptor Inverse Agonists: Cytotox Screen | hit rate 0.13% among 410,000 | Potency, µM (doses to about 38.3 µM), actives largely listed as inhibitors | HEK293 cAMP-luciferase reporter cells, luminescence, 24 h;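 also: loss of luciferase light is scored as toxicity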
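Cells in DMEM/10% Nu serum/1% pen-strep, 1536-well format. Pre-incubated 12 h, dosed with 23 nL compound, incubated a further 24 h. Luciferase detection, 12 min at room temp, luminescence.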
a7 integrin act = qHTS for Activators of Integrin-Mediated Alleviation for Muscular Dystrophy; alpha7betagal myoblasts, beta-gal FDG fluorescence, 48 h; Potency, µM (top dose mostly 38.3 µM), most hits filed as activators; hit rate 0.064% among 350,000; AID 624291, 2012; also: nearly all actives have a fitted effect of over 60% in size
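alpha7betagal+/- myoblasts (passage 13, 250/well) treated 48 h at 37C with compounds at 1:260 dilution of DMSO stock. Lysed, then beta-galactosidase activity read as FDG fluorescence (ex 480/em 540) after 30 min, with pre-read for autofluorescence.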
Each line names hits and unclear results; the compound was inactive in the other large screens. Calls follow the shape of the dose curve; as a rule, active = well fitted curve in the direction sought with a large enough effect; inconclusive = small, poorly fitted or top-dose-only effect, or another doubt; inactive = no such curve, though single readings can be large; an effect the other way counts as inactive or inconclusive.

CC(C)COc1ccc(-c2nnn(CC(=O)N3CCCC3)n2)cc1	BRCA1 expr up 10µM
O=C(Nc1ccccc1)N1CC=C(c2ccc(F)cc2)CC1	BRCA1 expr up 3.98µM
c1ccc(-c2ccc(-c3csc4ncnc(Sc5nnnn5-c5ccccc5)c34)cc2)cc1	none (no result: GLP1R ag, GLP-1R inv ag, GLP1R cytotox, a7 integrin act)
CC1SC(C)C(=O)N(CC(=O)Nc2ccc([N+](=O)[O-])cc2)C1=O (stereo not given)	none
OC(CNc1ccccc1)Cn1ccc2ccccc21 (stereo not given)	GLP-1R inv ag 11.2µM, a7 integrin act inconclusive
COc1ccc(N2CCN(S(=O)(=O)c3ccc(CC(C)C)cc3)CC2)cc1	none (no result: a7 integrin act)
Cc1ccc(NC(=O)C2CCCN(c3cnccn3)C2)cc1Cl (stereo not given)	none (no result: GLP1R ag, BRCA1 expr up, a7 integrin act)
Cc1cccc(-n2c(SCc3ccc([N+](=O)[O-])cc3)nnc2-c2c[nH]c3ccccc23)c1	GLP-1R inv ag 3.2µM, a7 integrin act inconclusive
CN(CC(=O)Nc1cccc(F)c1)C(=O)c1cn(-c2ccccc2)nc1-c1ccccc1	GLP-1R inv ag inconclusive
COc1ccc(CNC(=O)C2CCN(S(=O)(=O)c3ccc4c(c3)CCCN4C(C)=O)CC2)cc1	none (no result: GLP1R ag, BRCA1 expr up, a7 integrin act)
N#Cc1ccc(OCC(O)CS(=O)(=O)c2ccccc2)cc1 (stereo not given)	a7 integrin act 10µM
CCOc1ccc(N/C(C)=C/C(=O)c2ccc3c(c2)OCCO3)cc1	GLP-1R inv ag inconclusive, BRCA1 expr up 4.5µM
c1ccc(CSc2ccc(-c3ccco3)nn2)cc1	GLP-1R inv ag inconclusive, BRCA1 expr up 3.2µM
CC1=Nc2cc(C(=O)NC3CCC(C)CC3)ccc2Sc2c(C)ccc(C)c21 (stereo not given)	GLP-1R inv ag 0.794µM, GLP1R cytotox inconclusive (no result: a7 integrin act)
O=C1CC(N(Cc2cccs2)C(=O)Nc2ccccc2)C(=O)N1c1ccc(Cl)cc1 (stereo not given)	GLP-1R inv ag 8.91µM
Cc1cc(/C=C2/NC(=O)N(c3ccccc3)C2=O)c(C)n1-c1cccnc1	BRCA1 expr up 1.3µM
Cc1ccc(C)c(OCc2nc3ccccc3[nH]2)c1	GLP-1R inv ag inconclusive, BRCA1 expr up 3.2µM
C/C(=N\OC(=O)c1ccc(Br)cc1)c1ccccn1	none
Fc1ccc(CSc2nnc3ccccn23)c(Cl)c1	BRCA1 expr up 10µM
COc1ccc(/C=C/CN2CCCC(CO)(Cc3cccc(Cl)c3)C2)cc1 (stereo not given)	GLP-1R inv ag 3.16µM, GLP1R cytotox inconclusive
CC(C)(C)n1ncc2c(=O)n(CC(=O)OCc3ccccc3)cnc21	GLP-1R inv ag inconclusive
COc1cc(C)ccc1OCc1cc(C(=O)N(C)CCCN2CCOCC2)no1	BRCA1 expr up 7.9µM
O=C1CC2C(CC(OC(=O)c3ccc(-c4ccccc4)cc3)C2CO)O1 (stereo not given)	BRCA1 expr up inconclusive
COc1ccccc1/C=C/CN1CCCC(CO)(Cc2cccc(Cl)c2)C1 (stereo not given)	GLP-1R inv ag 11.2µM, GLP1R cytotox inconclusive
Cc1ccc2cc3c(NS(=O)(=O)c4cccc5nonc45)nn(CC(C)C)c3nc2c1	GLP-1R inv ag 10µM
CC1=C(C(=O)Nc2cccc(F)c2)C2(CCCCCC2)OC1=O	GLP-1R inv ag inconclusive (no result: GLP1R ag, BRCA1 expr up, a7 integrin act)
C(/C=C/c1ccccc1)=N/N1CCN(c2ccccc2)CC1	BRCA1 expr up 7.9µM
O/N=C/c1cc(Br)cc(Br)c1OCc1ccccc1	GLP-1R inv ag 10µM
Cn1c2c(c(=O)n(C)c1=O)C(c1ccccc1C(F)(F)F)CC(=O)N2 (stereo not given)	none (no result: a7 integrin act)
Cc1ccc(NS(=O)(=O)c2ccc(NC(=O)CN(c3cc([N+](=O)[O-])ccc3C)S(C)(=O)=O)cc2)c(C)c1	GLP-1R inv ag 2.2µM, GLP1R cytotox inconclusive
COc1cc(-c2ccno2)ccc1S(=O)(=O)N1CCN(c2ccc(C(C)=O)cc2)CC1	none (no result: GLP1R ag, BRCA1 expr up, a7 integrin act)
O=C(Cn1cc(SCc2ccccc2Cl)c2ccccc21)N1CCCCCC1	GLP-1R inv ag inconclusive (no result: GLP1R ag, BRCA1 expr up, a7 integrin act)
O=C(/C=C/c1ccc(Cl)cc1)N1CCN(c2c(Cl)cccc2[N+](=O)[O-])CC1	GLP-1R inv ag inconclusive
Cc1ccc(NC(=O)C(c2ccc(Cl)cc2Cl)N2CCCC2)cc1 (stereo not given)	GLP-1R inv ag 10µM
c1ccc(OCc2nnc(-c3ccccc3)o2)cc1	BRCA1 expr up 7.1µM
